Unmarked numbers belong to inactive results. Activity calls are given as the source filed them.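 How the source made its calls: active means growth inhibition above 50% at the single 2 µM test dose, taken to imply half-maximal potency below 2 µM; inactive means the rest.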

Growth inhibition data for 36 compounds are collected here from PubChem BioAssay.

A short description of this assay: antimalarial activity against Dd2 strain (AID 2302).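 Further: 0% = DMSO untreated growth and 100% = chloroquine plus artemisinin killed control.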 The conditions noted are these: P. falciparum Dd2 in RBCs, LDH growth readout, 72 h; at 2 µM; stronger effect = higher value.
`CN(Cc1ccncc1)C(Cc1ccccc1)C1CCN(Cc2ccc(O)c(Cl)c2)CC1` (stereo unspecified): the growth inhibition was 97% (active).
The value for `Clc1ccccc1CN1CCC(NCc2cccc(-n3ccnc3)c2)CC1` was 43%.
The same measure for `CCN1CCC(N(Cc2ccc(-c3ccc(C(F)(F)F)cc3)cc2)C(=O)Cn2c(CCc3cccc(F)c3F)cc(=O)c3cn(C)nc32)CC1`: 87% (active).
The same measure for `CC[C@H]1CN2CCc3cc(OC)c(OC)cc3[C@@H]2C[C@@H]1CC1=NCCc2c1[nH]c1ccc(OCc3ccccc3)cc21`: 89% (active); for `Nc1ncc(-c2ccsc2)c2ccc(-c3cnc[nH]3)cc12`: 70% (active); for `Cc1c(C)c2c(c(C)c1O)CC[C@@](C)(C(=O)N1CCC(CCN3CCC(c4c[nH]c5ccccc45)CC3)CC1)O2`: 91% (active).
`Cc1ccc(NC(=O)Nc2ccc(Cl)cc2)cc1-c1cccc(C(=O)Nc2ccc(F)cc2)c1`: the growth inhibition is 52% (active).
The value for `N#Cc1cc([N+](=O)[O-])ccc1-n1nc(C(N)=O)n(Cc2cccc(F)c2)c1=S` was 100% (active); that for `Cc1ccccc1C1CCN(C2CCC(NC(=O)c3ccc(-c4cc(C(F)(F)F)nn4C)s3)CC2)CC1` (stereo unspecified) was 68% (active); that for `CC1(C)N=C(N)N=C(N)N1OCc1cc2ccccc2cc1CON1C(N)=NC(N)=NC1(C)C` was 51% (active).
As to `Cc1cc(N[C@@H](CC(C)C)C(=O)NCc2cccs2)nc(NCCc2ccc(F)cc2)n1`, the growth inhibition is 59% (active).
The value for `O=C(N[C@@H](Cc1ccccc1)[C@H](O)CNC1CCCCC1)c1cc(C2CCCC2)cc(N2CCCC2=O)c1` was 98% (active).
The value for `O=C(Nc1ccc(Cl)cc1)c1ccc(CN2CCCN(Cc3cccc(O)c3)CC2)cc1` was 69% (active); that for `COc1ccc(N2CCN(CCCCNC(=O)c3ccc(NC(=O)c4cc(C(F)(F)F)cc(C(F)(F)F)c4)cc3)CC2)cc1OC` was 100% (active).
The value for `CS(=O)(=O)CCNCc1cc(-c2cc3ncnc(Nc4ccc(OCc5cccc(F)c5)c(Cl)c4)c3s2)cs1` was 48%; that for `OCC1CCN(Cc2cccc(-c3cccc(-c4nc5ccc(C(F)(F)F)cc5[nH]4)c3)c2)CC1` was 101% (active).
Consider `CCN(CCCNc1nc(=S)[nH]c2cc(OC)c(OC)cc12)c1ccccc1`, for which the growth inhibition was 23%.
The value for `Cc1cc(=O)[nH]c(/N=C(/N)NOCc2ccccc2)n1` was 1%; that for `O=C(Nc1cccc(-c2ccc(-c3nc4ccccc4[nH]3)cc2)c1)Nc1ccc(F)c(F)c1F` was 38%.
On to `CC(C)c1ccc(NS(=O)(=O)c2cccc(C(=O)NC3CCN(CC4CCCCC4)CC3)c2)cc1`, for which the growth inhibition is 69% (active).
For the compound `CC(C)(C)c1ccc2nc(-c3ccc(/C=C/C(=O)NC4CCN(Cc5ccccc5)CC4)cc3)[nH]c2c1`, the growth inhibition was 96% (active).
The value for `COc1cccc(C=NNc2cc(C)nc3c(OC)cccc23)c1` was 58% (active); that for `O=C(/C=C/c1ccc(Cl)c(Cl)c1)NCCCCCN1CCCC(CNC(=O)Nc2ccc(Oc3ccccc3)cc2)C1` (stereo unspecified) was 6%; that for `CC(C)CNCc1cccc(-c2cccc(CN(CCN(C)C)C(=O)NCCc3ccccc3)c2)c1` was 83% (active).
For the compound `CC(C)(c1ccccc1)c1ccc(O)c(CN2CCOCC2)c1`, the growth inhibition is 88% (active).
With `CC1CCN(C(=O)C(Cc2c[nH]c3ccccc23)NS(=O)(=O)c2ccc(Cl)cc2)CC1` (stereo unspecified), the growth inhibition is 99% (active).
The value for `O=C1NC(=O)C(c2ccc(Cl)cc2)=C1Nc1cccc(S(=O)(=O)C(F)(F)F)c1` was 51% (active).
As to `COc1ccc(N2C(=O)c3c(c4ccccc4n3C)C2c2ccccc2O)cc1` (stereo unspecified), the growth inhibition was 91% (active).
Take `CCCCC(=O)Nc1nonc1-c1ccc(OCC)c(OCC)c1`: the growth inhibition is 95% (active).
Consider `CN(C(=O)/C=C/c1c(Cl)cccc1Cl)C1CCN(CCCCCNC(=O)/C=C/c2ccc(Cl)c(Cl)c2)CC1`, for which the growth inhibition is 62% (active).
As for `CCn1c(-c2cc(C)on2)nc2cnc(Oc3ccc(C(=O)N4CC(=O)N(C)C4C(C)(C)C)cc3)cc21` (stereo unspecified), the growth inhibition was 57% (active).
The value for `COc1cc2nc(N3CCC(CNC(=O)c4ccc(-c5ccc(C(=O)N(C)C)cc5C)cc4)CC3)nc(N3CCN(C)CC3)c2cc1OC` was 84% (active); that for `Cc1[nH]c(C)c(-c2csc3ccccc23)c(=O)c1Cl` was 75% (active); that for `COc1cc2nc(N3CCN(C(=O)c4cccc(I)c4)CC3)nc(N)c2cc1OC` was 26%.
`Cc1cc(NC(=O)c2cccs2)ccc1OC1CCN(Cc2ccc(C#N)cc2)CC1`: the growth inhibition was 92% (active).
The same measure for `COc1ccc(NC(=O)c2ccc(-c3nc(-c4cccc(C(F)(F)F)c4)cs3)cc2)cc1N1CCN(C)CC1`: 59% (active).
